Data: the GenesisPotency data set
Out of some 290,000 compounds screened, about 3,000 (1%) were called active. Rule as the data show it: active = inhibition mostly above about 36% (no sharp cut-off); inactive = mostly below about 34%. Only a selection was taken, and actives are over-represented in it overall.

Target: T1, Nucleotide-binding oligomerization domain-containing protein 1, Homo sapiens (UniProt Q9Y239)
T1 sequence (whole entry): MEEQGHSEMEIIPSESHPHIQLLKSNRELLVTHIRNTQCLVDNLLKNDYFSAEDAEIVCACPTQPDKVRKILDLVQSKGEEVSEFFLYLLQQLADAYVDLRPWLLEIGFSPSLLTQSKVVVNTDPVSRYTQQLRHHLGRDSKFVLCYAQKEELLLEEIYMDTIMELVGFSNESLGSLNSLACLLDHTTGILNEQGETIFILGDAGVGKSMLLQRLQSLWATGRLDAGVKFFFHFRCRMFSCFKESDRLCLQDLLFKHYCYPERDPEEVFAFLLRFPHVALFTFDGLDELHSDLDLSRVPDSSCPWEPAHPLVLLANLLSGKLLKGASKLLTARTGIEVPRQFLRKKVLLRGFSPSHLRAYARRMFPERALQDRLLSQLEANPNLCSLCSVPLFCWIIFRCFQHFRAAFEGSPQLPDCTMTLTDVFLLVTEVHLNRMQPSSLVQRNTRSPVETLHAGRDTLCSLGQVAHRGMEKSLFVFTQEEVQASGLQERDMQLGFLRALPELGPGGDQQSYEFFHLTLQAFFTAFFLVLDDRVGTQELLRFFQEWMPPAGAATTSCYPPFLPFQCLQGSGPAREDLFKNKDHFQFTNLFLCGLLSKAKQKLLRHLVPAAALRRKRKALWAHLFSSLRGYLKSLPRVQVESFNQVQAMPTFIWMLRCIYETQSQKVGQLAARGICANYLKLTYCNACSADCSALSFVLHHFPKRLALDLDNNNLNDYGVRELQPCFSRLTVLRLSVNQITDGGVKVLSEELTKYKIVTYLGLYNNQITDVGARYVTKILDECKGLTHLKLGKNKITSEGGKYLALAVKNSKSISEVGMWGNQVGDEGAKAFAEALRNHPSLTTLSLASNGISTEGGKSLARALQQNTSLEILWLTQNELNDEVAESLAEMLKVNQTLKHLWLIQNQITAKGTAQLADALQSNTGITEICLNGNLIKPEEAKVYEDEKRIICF
Assay: NOD1 signaling inhibitors, primary screen, cell-based, luminescence, uHTS (AID 1578)

Row | Structure (SMILES) | outcome
1 | CCCCN(c1ccccc1)c1ncnc(N)c1[N+](=O)[O-] | active
2 | COc1ccc(CCNc2ncnc3sccc23)cc1OC | active
3 | Clc1ccc(-c2csc3ncnc(NCCN4CCOCC4)c23)cc1 | active
4 | C=CCN(CC=C)C(=S)NC(=O)c1ccc(-c2ccccc2)cc1 | active
5 | O=C(N/N=C/c1ccccn1)c1cc([N+](=O)[O-])cc([N+](=O)[O-])c1 | active
6 | Cn1c(=O)[nH]c(=O)c2c1nc(N1CCC(Cc3ccccc3)CC1)n2Cc1ccccc1 | active
7 | COc1ccc(-c2csc3ncnc(NCCO)c23)cc1 | active
8 | Cc1ccc(-c2nn(CCC(=O)O)cc2/C=C\C(=O)c2ccc(Br)cc2)cc1 | active
9 | Cc1c(C)c2ccc(OCC(=O)Nc3ccccn3)c(C)c2oc1=O | active
10 | Cc1ccc(S(=O)(=O)c2cc3cc(Br)ccc3oc2=O)cc1 | active
11 | Cc1ccc(Nc2cc(C)nn2-c2nc(C)cc(=O)[nH]2)cc1 | active
12 | Cc1ccc(C(=O)O/N=C(\N)c2ccccn2)c(C)c1 | active
13 | COc1ccc(C(=O)N/N=C(\c2ccccc2)c2ccccn2)cc1 | active
14 | COCCn1c(C)cc(C(=O)COC(=O)c2cccc(O)c2)c1C | active
15 | CC(NC(=O)OC(C)(C)C)C(=O)Oc1cc2oc(=O)cc(-c3ccccc3)c2cc1Cl (stereo unspecified) | active
16 | CCCCn1c(SCC(=O)Nc2nnc(CC)s2)nc2c1c(=O)n(C)c(=O)n2C | active
17 | CC(=O)c1ccc(N2CCN(S(=O)(=O)c3ccc4c(c3)CC(C)N4C(C)=O)CC2)cc1 (stereo unspecified) | active
18 | CCCN(CCC)c1ncnc2nc[nH]c12 | active
19 | COc1ccc(-c2cn[nH]c2-c2ccc(O)cc2O)cc1 | active
20 | CC1=C(C(=O)OCc2ccc3c(c2)OCO3)C(c2ccccc2)NC(=O)N1 (stereo unspecified) | active
21 | O=C(Nc1nc(-c2ccccn2)cs1)Nc1ccc(F)cc1F | active
22 | O=C(Nc1ccc(S(=O)(=O)Nc2ccc(F)cc2)cc1)c1ccc(CN2CCOCC2)cc1 | active
23 | Cc1ccc(C)c(N2CCN(C(=O)CCCCCn3c(=S)[nH]c4ccc(N5CCOCC5)cc4c3=O)CC2)c1 | active

Row | Structure (SMILES) | outcome
24 | CC1=C(C(=O)NC2CCCc3c2cnn3-c2ccc(F)cc2F)OCCO1 (stereo unspecified) | active
25 | C/C(=N\NC(=O)C(c1ccccc1)c1ccccc1)c1ccccn1 | active
26 | CC(=O)n1cc(N(C(=O)CCl)c2ccccc2)c2ccccc21 | active
27 | Cc1ccc(NC(=O)/C=C/c2ccc([N+](=O)[O-])s2)c(C)c1 | active
28 | COc1cccc(-n2nnnc2S(C)(=O)=O)c1 | active
29 | O=C(OCn1ncc(Br)c(Br)c1=O)c1ccccc1Cl | active
30 | CC(C)c1ccc(-c2nnn(CCC(=O)O)n2)cc1 | active
31 | COc1ccc(N=C2NC(=O)/C(=C/c3ccc(O)c(OC)c3)S2)cc1 | active
32 | COc1ccc(-c2cc(=O)oc3c(C)c(OC(=O)c4cccs4)ccc23)cc1 | active
33 | CN(c1ccccc1)S(=O)(=O)c1ccc(NC(=O)c2nc(S(C)(=O)=O)ncc2Cl)cc1 | active
34 | Cn1c(=NC(=O)CCl)sc2ccccc21 | active
35 | Cc1ccc(C(=O)NC2CCCc3c2cnn3-c2ccc(F)cc2F)cn1 (stereo unspecified) | active
36 | COc1ccc(-[n+]2c(C)cc(/C=C3\Sc4ccccc4N3C)cc2C)cc1.[I-] | active
37 | Cc1cc(-c2ccc(C)c(S(=O)(=O)N3CCN(c4ccc(F)cc4)CC3)c2)on1 | active
38 | Cc1ccccc1Nc1nc(N)nc(CCl)n1 | active
39 | Nc1ncc([N+](=O)[O-])c(N2CCCCCC2)n1 | active
40 | COc1ccc(-c2cn[nH]c2-c2ccc(OC)cc2O)cc1 | active
41 | Cc1ccc(S(=O)(=O)Nc2ccccc2C(=O)Nc2nc(-c3ccc(F)cc3)cs2)cc1 | active
42 | O=C(Nc1nnc(-c2ccco2)o1)c1ccc2ccccc2c1 | active
43 | COc1cc(OC)cc(-c2cc3nc(C)c(CCC(=O)O)c(C)n3n2)c1 | active
44 | Cc1ccc(S(=O)(=O)Nc2cccc3cccnc23)c([N+](=O)[O-])c1 | active
45 | O=C(c1ccccc1)c1nn(-c2ccc(Cl)cc2)c(=O)cc1C(F)(F)F | active
46 | Cc1cc(Br)ccc1NC(=O)CNC(=O)Cn1ncc(Cl)c(Cl)c1=O | active

Row | Structure (SMILES) | outcome
47 | O=C(Nc1ccccc1Cl)/C(Cl)=C(\Cl)S(=O)c1ccccc1 (stereo unspecified) | active
48 | CCOC(=O)c1ccc(NC(=O)c2ccc(C)c(S(=O)(=O)N3CCOCC3)c2)cc1 | active
49 | O=C(NC1CCCCC1)C(c1cccnc1)N(C(=O)CCl)c1ccc(F)cc1 (stereo unspecified) | active
50 | Cc1cccc(CSc2cccc3cccnc23)c1 | active
51 | CCn1nc(C)cc1C(=O)NC1CCCc2c1cnn2-c1ccc(C)c(C)c1 (stereo unspecified) | active
52 | COc1cc(NS(=O)(=O)c2ccc3ccccc3c2)c2ncccc2c1 | active
53 | O=C(c1ccc(S(=O)(=O)c2cccc(Cl)c2)c([N+](=O)[O-])c1)N1CCN(Cc2ccccc2)CC1 | active
54 | COc1ccc(CCNc2cc(N3CCN(C(=O)c4ccccc4F)CC3)ccc2[N+](=O)[O-])cc1OC | active
55 | CCOc1ccc(Nc2ncnc3ccc([N+](=O)[O-])cc23)cc1 | active
56 | CCN(Cc1ccccc1)S(=O)(=O)c1ccc(C(=O)Nc2nnc(C3CC3)o2)cc1 | active
57 | O=C(/C=C/c1ccc([N+](=O)[O-])s1)N1CCCCC1 | active
58 | CCc1cc(C(=O)NC2CCCc3c2cnn3-c2cccc(C)c2C)n(C)n1 (stereo unspecified) | active
59 | CCc1ccc(NC(=O)C2CCN(S(=O)(=O)c3ccc4c(c3)CC(C)N4C(C)=O)CC2)cc1 (stereo unspecified) | active
60 | COc1ccccc1-c1nnc(SCC(=O)Nc2nc(-c3ccccc3)cs2)n1C | active
61 | NC(=O)c1sc2nc3c(c(-c4ccccc4)c2c1N)CCC3 | active
62 | O=C(Nc1ccc([N+](=O)[O-])cc1)Nc1nc(-c2ccc(Cl)s2)cs1 | active
63 | CCS(=O)(=O)c1ncc(Cl)c(C(=O)Nc2ccc(S(=O)(=O)N(C)c3ccccc3)cc2)n1 | active
64 | COc1ccccc1-c1nnc(Sc2nc([N+](=O)[O-])nn2C)o1 | active
65 | O=C(NCC1CCN(Cc2ccc(Cl)cc2)CC1)C1CCCN(c2ncnc3c2nc2n3CCCCC2)C1 (stereo unspecified) | active
66 | CC1CC(C)CN(C(=O)/C=C/c2ccc([N+](=O)[O-])s2)C1 (stereo unspecified) | active
67 | Cc1ccc(-n2[nH]c(C)c(/C=N/Nc3ccc([N+](=O)[O-])cc3[N+](=O)[O-])c2=O)cc1C | active
68 | Cc1csc2ncnc(N3CCN(C(=O)Nc4ccc(OC(F)(F)F)cc4)CC3)c12 | active
69 | C=CCn1c(SCC(=O)Nc2sccc2C(N)=O)nc2sc(CC)cc2c1=O | active

Row | Structure (SMILES) | outcome
70 | c1ccc(N2CCN(c3ncnc4sc5c(c34)CCC5)CC2)cc1 | active
71 | OCCCNc1cc(-c2ccnc(Nc3cccc(Cl)c3)n2)ccn1 | active
72 | CN(C)c1ccnc2sc3c(=O)n(Cc4ccccc4)cnc3c12 | active
73 | COc1ccc(C(=O)Nc2nc3ccccc3s2)c(OC)c1 | active
74 | CNC(=O)COC(=O)c1ccccc1C(=O)c1ccc(Cl)c([N+](=O)[O-])c1 | active
75 | Cc1cccc(C(=O)NNC2=C(C(=O)C(F)(F)F)CCC2)c1O | active
76 | COc1cc(/C=C/c2ccc3cccc(O)c3n2)cc(OC)c1OC | active
77 | O=C(NCc1ccccc1)C1=C[C@@H](c2csc3ccccc23)C[C@@H](OCCCCO)O1 | active
78 | CCOc1ccc(S(=O)(=O)Nc2cnc3ccccc3c2)cc1 | active
79 | N=C1SCC(=O)N1c1ncc(Cc2ccccc2Cl)s1 | active
80 | N#Cc1c(NC(=O)CSc2ncn[nH]2)sc2c1CCCC2 | active
81 | CC(=O)N1CCCc2cc(S(=O)(=O)N3CCCC(C(=O)N4CCN(c5cc(C)ccc5C)CC4)C3)ccc21 (stereo unspecified) | active
82 | CCOC(=O)c1oc2ccc(S(=O)(=O)n3nc(-c4ccc(OC)cc4)cc3N)cc2c1C | active
83 | O=c1c2ccccc2nc(/C=C/c2ccc([N+](=O)[O-])o2)n1CCCO | active
84 | CC(Oc1ccc(Br)cc1)c1nc2c3ccccc3nc(=S)n2[nH]1 (stereo unspecified) | active
85 | Cc1ccc(S(=O)(=O)Nc2cccc3ncccc23)s1 | active
86 | O=C(COc1ccc(Cl)cc1Cl)Nc1ccc(C(=O)Nc2ccccc2C(=O)O)cc1 | active
87 | COc1ccc(Nc2cc(Nc3cc(OC)c(OC)c(OC)c3)ncn2)cc1 | active
88 | CC(C)(C)c1ccc(-c2noc(CCC(N)=O)n2)cc1 | active
89 | S=c1[nH]nc(-c2cc(-c3ccccc3)n[nH]2)n1/N=C/C(Br)=C/c1ccccc1 | active
90 | O=C(Nc1ccc(S(=O)(=O)N2CCCCC2)cc1)c1ccc(CN2CCOCC2)cc1 | active
91 | O=C(Nc1ccc(Cl)c(S(=O)(=O)N2CCOCC2)c1)c1ccc(OCC2CCCO2)cc1 (stereo unspecified) | active
92 | Cc1ccccc1NC(=O)/C=C/c1ccc([N+](=O)[O-])s1 | active

Row | Structure (SMILES) | outcome
93 | N#CCCS(=O)(=O)c1nnnn1-c1ccccc1 | active
94 | COc1ccccc1C(=O)Nc1nc2ccccc2s1 | active
95 | O=C(N/N=C/c1ccccn1)c1sc2ccccc2c1Cl | active
96 | COc1cc(OC)cc(C(=O)Nc2nc(-c3ccccc3)c(-c3ccccc3)o2)c1 | active
97 | O=C(COC(=O)c1ccccc1C(=O)c1ccc(Cl)c([N+](=O)[O-])c1)NC1CC1 | active
98 | COc1ccccc1-c1nnc(Nc2nc3c(OC)cccc3s2)o1 | active
99 | Cn1c(Sc2ccc(Br)cc2)c(C=O)c2ccccc21 | active
100 | CC(C)(C)C1CCC2(CC1)C(C#N)=C(SCC(=O)Nc1ccccc1)NC(=O)C2C#N (stereo unspecified) | active
101 | COC(=O)c1cccc2c1-c1ccccc1/C2=N/O | active
102 | Cc1cc(C)cc(NC(=O)CSc2nnc(Cc3cccn3C)n2-c2ccc(F)cc2)c1 | active
103 | CCCCN(CC)S(=O)(=O)c1ccc(C(=O)Nc2nnc(-c3ccccc3Cl)o2)cc1 | active
104 | Cc1oc2c(F)c(F)c(F)c(F)c2c1S(=O)(=O)Nc1cccc(C(F)(F)F)c1 | active
105 | COC(CN(C(=O)CCl)C(C(=O)NC1CCCCC1)c1ccccc1C)OC (stereo unspecified) | active
106 | O=C(Nc1ccc(S(=O)(=O)N2CCCCC2)cc1)c1ccc(CN2CCc3ccccc3C2)cc1 | active
107 | O=C(CCl)N(Cc1cc(=O)[nH]c2ccccc12)c1ccccc1 | active
108 | c1ccc(CNc2ncnc3ccccc23)cc1 | inactive
109 | O=[N+]([O-])c1cc(S(=O)(=O)Nc2cccc(C(F)(F)F)c2)ccc1-n1nnc2ccccc21 | active
110 | COc1ccc2cc3c(N)nn(C(=O)Cc4c[nH]c5ccccc45)c3nc2c1 | active
111 | COc1ccc(NS(=O)(=O)c2cccc(NC(=O)c3ccc(S(=O)(=O)N4CCCCCC4)cc3)c2)cc1 | active
